We go through 16 compounds from PubChem BioAssay (EPA / NIEHS).

Assay [1] deals with Thyroperoxidase (TPO), gene 54314. Put plainly: CCTE_Simmons_AUR_rTPO: CCTE's Amplex UltraRed Assay for Thyroperoxidase (TPO) Inhibition, Simmons Lab (AID 2283662).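 On AC50: potency for loss of signal meaning inhibition of peroxidase activity.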 In outline: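 Rat thyroid microsomes (5 ug protein) were incubated with test compound (8 concentrations, 5 nM–87.5 uM final, 0.5% DMSO), 25 uM Amplex UltraRed and 300 uM H2O2 in 200 mM phosphate buffer for 30 min at 37C in the dark; fluorescence read at 544/590 nm.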

Assay [2] in a line: CCTE_Simmons_CellTiterGLO_HEK293T: Viability Assessment in CCTE's Assays for Thyroperoxidase (TPO) Inhibition, Simmons Lab (AID 2283665).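 Further: cells exposed to compound for 24 h before readout; actives reduce ATP signal below DMSO vehicle meaning cytotoxicity.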 In outline:
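Luciferase-coupled ATP content after 24 h exposure gives viability; 8-point series from 5 nM to 87.5 uM final in 0.5% DMSO. Human HEK293T cells, 1% FBS medium, three biological replicates, dichlone positive control.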
For orientation: In ATP-based viability assays light output follows the ATP content of the culture.

A short description of assay [3]: Tanguay_ZF_120hpf_PFIN_legacy: (Legacy) Oregon State University Tanguay Lab 120 Hour Post-fertilization zebrafish Assay for Pectoral Fin Malformation (AID 2283648).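 Further: each larva judged yes or no for fin defect by brightfield with dead larvae skipped.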 In outline: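 Pectoral fin malformation was recorded as a binary endpoint at 120 hpf in wild-type Tropical 5D larvae, which had been dechorionated and exposed statically from 6 hpf at 28C in 0.64% DMSO. Dead embryos were excluded.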

Assay [4] is described as follows: Tanguay_ZF_120hpf_CFIN_legacy: (Legacy) Oregon State University Tanguay Lab 120 Hour Post-fertilization zebrafish Assay for Caudal Fin Malformation (AID 2283649). In outline:
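Binary presence or absence of caudal fin malformation at 120 hpf, read by brightfield microscopy, with DMSO as baseline. Larvae came from 5D wild-type embryos exposed statically from 6 hpf at 28C after pronase dechorionation.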

A short description of assay [5]: Tanguay_ZF_120hpf_PIG_legacy: (Legacy) Oregon State University Tanguay Lab 120 Hour Post-fertilization zebrafish Assay for Pigmentation Malformation (AID 2283650). In outline:
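Pigment malformation recorded as a binary call at 120 hpf in zebrafish (Tropical 5D) exposed singly from 6 hpf after pronase dechorionation. Static, sealed, 28C exposure, 0.64% DMSO; mortality excludes scoring; positive-direction fit against DMSO.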

A short description of assay [6]: Tanguay_ZF_120hpf_CIRC_legacy: (Legacy) Oregon State University Tanguay Lab 120 Hour Post-fertilization zebrafish Assay for Circulatory Malformation (AID 2283651). In outline: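 Binary circulatory malformation call at 120 hpf by brightfield imaging of zebrafish larvae; chorion removed at 4 hpf, static exposure from 6 hpf in sealed dark plates at 28C, final DMSO 0.64%; non-mortality endpoints skipped if embryo died.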

Assay [7] is described as follows: Tanguay_ZF_120hpf_TRUN_legacy: (Legacy) Oregon State University Tanguay Lab 120 Hour Post-fertilization zebrafish Assay for Truncated Body (AID 2283655). In outline: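 Truncated body is recorded as a binary endpoint at 120 hpf by brightfield imaging of wild-type 5D larvae. Exposure runs statically from 6 hpf at 28C with 0.64% DMSO; embryos dying earlier are not scored.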

A short description of assay [8]: Tanguay_ZF_120hpf_TR_legacy: (Legacy) Oregon State University Tanguay Lab 120 Hour Post-fertilization zebrafish Assay for Touch Response (AID 2283667). In outline: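 Binary touch-response endpoint in larvae at 120 hpf after static waterborne exposure from embryo stage (28°C, 0.64% DMSO vehicle, 5 uM trimethyltin chloride as positive control); embryos dead at 24 or 120 hpf excluded; fitted as gain versus DMSO.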

Assay [9] in a line: CCTE_Padilla_ZF_144hpf_TERATOSCORE: (Legacy) CCTE's 144 Hour Post-fertilization zebrafish Assay Teratoscore, Padilla Lab (AID 2283679; active means hit-call score of the fitted dose curve at least 0.9, where 1 is the maximum; inactive means score below 0.9;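 on AC50: zebrafish embryos with chorions exposed by immersion from 6-8 hpf to 5 dpf with daily renewal; teratogenicity score from eye scoring of death hatching and malformations at 144 hpf; higher score means more developmental defects relative to DMSO baseline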). In outline:
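Larvae scored by eye at 144 hpf for death, hatching and malformations after a day in clean Hanks'. Before that, daily-renewed exposure at 80 uM (0.4% DMSO, 26C) from roughly 6-8 hpf through 5 dpf, 4 embryos per chemical.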

Assay [10] can be described thus: Tanguay_ZF_120hpf_ActivityScore_legacy: (Legacy) Oregon State University Tanguay Lab 120 Hour Post-fertilization zebrafish Assay Score for Activity (AID 2283742).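 On AC50: dechorionated Tropical 5D wild-type zebrafish embryos held singly per well.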 In outline: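 Binary scoring of mortality and morphology by brightfield at 24 and 120 hpf, summarised into one activity score from 18 components relative to DMSO. Wild-type Tropical 5D zebrafish, chorion removed at 4 hpf, static exposure 6–120 hpf, 28 °C.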

A short description of assay [11]: Tanguay_ZF_120hpf_SWIM_legacy: (Legacy) Oregon State University Tanguay Lab 120 Hour Post-fertilization zebrafish Assay for Swim Bladder Malformation (AID 2283654).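 Further: swim bladder malformation in each larva scored yes or no under brightfield.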 In outline: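 Scoring is binary for swim bladder defects at 120 hpf, by brightfield inspection of zebrafish larvae. Embryos were exposed singly from 6 hpf after pronase dechorionation, at 28C with 0.64% DMSO; mortality excluded scoring.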

Assay [12] in a line: STM_H9_OrnithineISnorm_perc: Stemina devTOX quickPredict H9 human embryonic stem cell (hESC)-based Assay for Ornithine (ORN) Metabolite Biomarker, Normalized (AID 2283712; active means hit-call score of the fitted dose curve at least 0.9, where 1 is the maximum; inactive means score below 0.9;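 further: ornithine released into spent medium during last day measured by mass spectrometry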). In outline: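 Ornithine in spent medium from the last 24 h of a 72 h exposure, deproteinised and quantified by UPLC-HRMS against an isotope-labelled internal standard, expressed relative to 0.1% DMSO. Pluripotent H9 cells; compound refreshed every 24 h.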

A short description of assay [13]: STM_H9_CystineISnorm_perc: Stemina devTOX quickPredict H9 human embryonic stem cell (hESC)-based Assay for Cystine (CYSS) Metabolite Biomarker, Normalized (AID 2283713; active means hit-call score of the fitted dose curve at least 0.9, where 1 is the maximum; inactive means score below 0.9). In outline: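 Cystine in spent media from the last 24 h of a 72 h H9 hESC exposure (daily re-dosing), measured by UPLC-HRMS. Values normalized to isotopic internal standard, then to 0.1% DMSO; viability via CellTiter-Fluor.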

The nature of assay [14]: STM_H9_OrnCyssISnorm_ratio: Stemina devTOX quickPredict H9 human embryonic stem cell (hESC)-based Assay for Ornithine (ORN):Cystine (CYSS) Ratio (AID 2283714). In outline: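 Ratio of internal-standard-normalized ornithine to cystine, measured by UPLC-HRMS in spent media from the last 24 h. H9 cells kept pluripotent, dosed 72 h with daily media and compound renewal; DMSO 0.1% serves as baseline.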

Assay [15] in a line: CEETOX_H295R_MTT_cell_viability: Viability Assessment in the CeeTox HT-H295R MTT Assay (AID 2283718; active means hit-call score of the fitted dose curve at least 0.9, where 1 is the maximum; inactive means score below 0.9). In outline:
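MTT reduction (0.5 mg/ml, 4 h at 37 C; absorbance at 570 and 650 nm) gave viability as background-corrected percent change versus controls. H295R cells had 48 h forskolin (10 uM) prestimulation, then 48 h chemical exposure at 0.1% DMSO.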

Values joined by “and” are separate entries in the source; they are usually repeats but may differ in a detail not shown here. Equal entries are not always repeated. Inconclusive results are not listed. Active and inactive are the calls of the source. How the source made its calls, unless noted: active means hit-call score of the fitted dose curve at least 0.9, where 1 is the maximum; inconclusive means response in the unintended direction; inactive means score below 0.9.

On to `CCCCCCc1ccc(N)cc1`, for which the figures for the concentration at half-maximal activity (AC50) in [1] and in [2] were 0.0476 µM (active) and 11.3 µM (active), respectively.

On to `CS(=O)(=O)c1ccc([C@@H](CC2CCCC2)C(=O)Nc2cnccn2)cc1Cl`, for which the outcome in assay [3], in assay [4], in assay [5], in assay [6], in assay [7] and in assay [8] was inactive. The call in [10] was inactive. Moreover, the AC50 (commonly the concentration at which the activity in the assay is half-maximal) in assay [9] was 58.6 µM (active).

For the compound `CCCCCCCCCCCCCCC`, the result in assay [3], in assay [4], in assay [6], in assay [11], in [7] and in assay [10] was inactive.

Take `Cc1[nH]nc2c1N=C(c1ccccc1Cl)c1cc([N+](=O)[O-])ccc1N2`: the result in [3], in assay [4], in assay [5], in assay [6], in assay [11] and in assay [7] was inactive. In addition, the compound was called inactive in assay [8] and in assay [10]. In addition, the AC50 in assay [1] was 2.9 µM (active); in [2] it was 15.2 µM (active); in assay [9] it was 1.32 µM (active); in assay [12], 2.08 µM (active); in assay [13], 1.62 µM (active); in [14] it was 1.85 µM (active).

As to `Cc1cc(Cc2cc(C)cc(C(C)(C)C)c2O)c(O)c(C(C)(C)C)c1`, the results for the AC50 in assay [1] and in assay [2] were 1.04 µM (active) and 6.57 µM (active), respectively.

As for `CCCCCCCCCCCCOS(=O)(=O)O`, the compound was called inactive in [3], in assay [4], in assay [5], in assay [6], in assay [11] and in assay [7]. Moreover, the outcome in [8] and in assay [9] was inactive. For the same compound, the concentration at half-maximal activity (AC50) in assay [10] was 11 µM (active).

Consider `O=C(CCCN1CCC(O)(c2ccc(Cl)cc2)CC1)c1ccc(F)cc1`, for which the figures for the AC50 in [3], in [9] and in [10] were 5.92 µM (active), 0.664 µM (active) and 4.09 µM (active), respectively. Also, the compound was classed as inactive in assay [4], in assay [5], in assay [6], in [11], in [7] and in [8]. Further, the result in [12], in assay [13], in [14] and in assay [15] was inactive.

On to `CC(=O)Nc1ccc(O)cc1`, for which the result in assay [3], in [4], in [5], in assay [6], in [11] and in assay [7] was inactive. The result in [8] and in assay [10] was inactive.

Take `CN(C)CCOC(c1ccccc1)c1ccccc1`: the concentration at half-maximal activity (AC50) is 14.1 µM (active) in assay [4]; 24.8 µM (active) in assay [7]; 32.7 µM (active) in assay [8]; 1.55 µM (active) in assay [14]; 202 µM (active) in [10]. Besides, the compound was called inactive in assay [5] and in assay [11].

For `CCC(C)c1ccccc1O` (centres undefined), the call in [3], in [4], in [5], in assay [11], in assay [7] and in [8] was inactive. For the same compound, the compound was called inactive in [10].

Regarding `NC(=NCCCCCCN=C(N)/N=C(\N)Nc1ccc(Cl)cc1)/N=C(\N)Nc1ccc(Cl)cc1`, in [1], the compound was classed as inactive. Moreover, in assay [2], the AC50 was 7.96 µM (active).

On to `CC(C)(C)c1ccc(O)c(O)c1`, for which the half-maximal activity concentration (AC50) in assay [14] is 76.2 µM (active). For the same compound, the outcome in [15] was inactive.

For the compound `Cn1sccc1=O`, in assay [14], the AC50 is 10.8 µM (active).

In the case of `C=Cc1ccc(O)c(OC)c1`, in assay [14], the concentration at half-maximal activity (AC50) was 81 µM (active).

Consider `Oc1cc2ccccc2cc1O`, for which the outcome in [15] was inactive.

Consider `CC(C)c1c(C(=O)Nc2ccccc2)c(-c2ccccc2)c(-c2ccc(F)cc2)n1CC[C@@H](O)C[C@@H](O)CC(=O)O`, for which, in [9], the AC50 is 2.65 µM (active) and 3.07 µM (active).
